Laboratory results from the supplement of paper PMC11732987, “Enantioselective OTUD7B fragment discovery through chemoproteomics screening and high-throughput optimisation” (Communications Chemistry, 2025).

Experiments:
Assay in all cases: log2 ratio of Biotin-Ahx-Ub-VS probe labelling (fragment/DMSO); higher = less target engagement (more negative = stronger competition), active = hit call of the paper (q ≤ 0.05, log2 ratio ≤ -1)
Details in all cases: compound concentration: 200 uM; treatment time: 3 h
OTUD6B = target: T1, OTUD6B (UniProt Q8N6M0)
T1 sequence (whole entry): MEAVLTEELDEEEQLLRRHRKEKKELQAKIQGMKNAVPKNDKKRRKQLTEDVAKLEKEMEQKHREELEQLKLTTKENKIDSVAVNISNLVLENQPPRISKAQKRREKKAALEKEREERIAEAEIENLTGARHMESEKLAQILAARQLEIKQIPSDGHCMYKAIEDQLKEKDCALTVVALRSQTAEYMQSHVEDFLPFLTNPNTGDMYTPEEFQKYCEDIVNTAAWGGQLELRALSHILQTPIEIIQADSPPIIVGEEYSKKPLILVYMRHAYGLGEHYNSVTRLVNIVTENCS
How it was run: (§1)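 Triplicate samples of HEK293T lysate, 495 µg each, received fragment at 200 µM or vehicle for 3 h, followed by Biotin-Ahx-Ub-VS (0.5 µM final) for 1 h. After NeutrAvidin enrichment of labelled DUBs and LysC/trypsin digestion, peptides were run by diaPASEF LC-MS/MS. The values are average log2 fragment/vehicle ratios from global-median-normalised Spectronaut label-free quantities, tested by unpaired t-test on proteins having ≥2 unique peptides.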

OTUD7B = target: T2, OTUD7B (UniProt Q6GQQ9)
T2 sequence (whole entry): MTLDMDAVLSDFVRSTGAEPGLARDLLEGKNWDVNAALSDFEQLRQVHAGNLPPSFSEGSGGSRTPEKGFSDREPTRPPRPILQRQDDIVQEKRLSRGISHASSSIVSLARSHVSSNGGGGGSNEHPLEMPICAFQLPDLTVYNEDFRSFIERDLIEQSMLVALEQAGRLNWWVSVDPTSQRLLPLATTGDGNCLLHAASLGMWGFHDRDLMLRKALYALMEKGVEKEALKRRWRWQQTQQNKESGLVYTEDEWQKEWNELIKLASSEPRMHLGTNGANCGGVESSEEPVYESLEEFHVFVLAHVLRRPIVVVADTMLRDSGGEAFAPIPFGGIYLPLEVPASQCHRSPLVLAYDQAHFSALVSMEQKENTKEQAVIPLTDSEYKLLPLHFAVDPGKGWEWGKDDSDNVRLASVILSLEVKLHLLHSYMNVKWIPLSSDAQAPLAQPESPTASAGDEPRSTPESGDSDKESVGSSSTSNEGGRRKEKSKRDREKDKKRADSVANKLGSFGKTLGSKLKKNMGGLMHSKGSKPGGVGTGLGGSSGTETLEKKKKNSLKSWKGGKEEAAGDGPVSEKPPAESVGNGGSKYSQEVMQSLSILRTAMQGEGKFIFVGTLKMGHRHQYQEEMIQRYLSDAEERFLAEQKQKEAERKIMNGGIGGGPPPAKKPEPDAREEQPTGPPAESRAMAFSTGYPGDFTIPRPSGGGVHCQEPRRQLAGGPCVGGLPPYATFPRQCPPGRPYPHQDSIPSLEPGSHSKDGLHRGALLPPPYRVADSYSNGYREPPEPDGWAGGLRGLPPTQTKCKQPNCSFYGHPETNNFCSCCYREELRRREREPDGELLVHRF
How it was run: as §1

PRPF8 = PRPF8 (UniProt Q6P2Q9)
How it was run: as §1

PSMD7 = target: T3, PSMD7 (UniProt P51665)
T3 sequence (whole entry): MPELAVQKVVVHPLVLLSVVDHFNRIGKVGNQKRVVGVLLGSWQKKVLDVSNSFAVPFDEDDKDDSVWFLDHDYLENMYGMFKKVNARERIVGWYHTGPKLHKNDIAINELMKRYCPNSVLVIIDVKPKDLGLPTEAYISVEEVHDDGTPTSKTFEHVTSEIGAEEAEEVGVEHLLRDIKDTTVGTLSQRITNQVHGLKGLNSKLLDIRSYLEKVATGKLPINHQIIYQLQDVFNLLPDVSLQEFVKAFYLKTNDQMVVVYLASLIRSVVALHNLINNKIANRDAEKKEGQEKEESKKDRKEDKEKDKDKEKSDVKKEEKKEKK
How it was run: as §1

UCHL1 = UCHL1 (UniProt P09936)
How it was run: as §1

UCHL3 = target: T4, UCHL3 (UniProt P15374)
T4 sequence (whole entry): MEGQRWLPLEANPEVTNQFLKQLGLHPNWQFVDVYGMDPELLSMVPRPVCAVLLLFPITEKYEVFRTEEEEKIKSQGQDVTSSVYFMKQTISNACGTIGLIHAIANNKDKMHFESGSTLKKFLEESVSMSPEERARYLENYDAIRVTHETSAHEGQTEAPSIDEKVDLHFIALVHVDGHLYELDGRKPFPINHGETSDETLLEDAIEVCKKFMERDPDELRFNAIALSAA
How it was run: as §1

UCHL5 = target: T5, UCHL5 (UniProt Q9Y5K5)
T5 sequence (whole entry): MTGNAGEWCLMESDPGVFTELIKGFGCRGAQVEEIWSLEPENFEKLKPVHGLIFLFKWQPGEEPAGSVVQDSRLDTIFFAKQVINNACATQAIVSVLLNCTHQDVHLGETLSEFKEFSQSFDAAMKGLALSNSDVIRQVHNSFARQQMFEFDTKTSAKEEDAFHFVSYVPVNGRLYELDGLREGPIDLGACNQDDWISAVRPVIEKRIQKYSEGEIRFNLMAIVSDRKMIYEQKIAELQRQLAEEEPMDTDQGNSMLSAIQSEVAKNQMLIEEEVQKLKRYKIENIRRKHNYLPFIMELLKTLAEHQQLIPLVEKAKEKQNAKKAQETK
How it was run: as §1

USP10 = USP10 (UniProt Q14694)
How it was run: as §1

USP15 = target: T6, USP15 (UniProt Q9Y4E8)
T6 sequence (whole entry): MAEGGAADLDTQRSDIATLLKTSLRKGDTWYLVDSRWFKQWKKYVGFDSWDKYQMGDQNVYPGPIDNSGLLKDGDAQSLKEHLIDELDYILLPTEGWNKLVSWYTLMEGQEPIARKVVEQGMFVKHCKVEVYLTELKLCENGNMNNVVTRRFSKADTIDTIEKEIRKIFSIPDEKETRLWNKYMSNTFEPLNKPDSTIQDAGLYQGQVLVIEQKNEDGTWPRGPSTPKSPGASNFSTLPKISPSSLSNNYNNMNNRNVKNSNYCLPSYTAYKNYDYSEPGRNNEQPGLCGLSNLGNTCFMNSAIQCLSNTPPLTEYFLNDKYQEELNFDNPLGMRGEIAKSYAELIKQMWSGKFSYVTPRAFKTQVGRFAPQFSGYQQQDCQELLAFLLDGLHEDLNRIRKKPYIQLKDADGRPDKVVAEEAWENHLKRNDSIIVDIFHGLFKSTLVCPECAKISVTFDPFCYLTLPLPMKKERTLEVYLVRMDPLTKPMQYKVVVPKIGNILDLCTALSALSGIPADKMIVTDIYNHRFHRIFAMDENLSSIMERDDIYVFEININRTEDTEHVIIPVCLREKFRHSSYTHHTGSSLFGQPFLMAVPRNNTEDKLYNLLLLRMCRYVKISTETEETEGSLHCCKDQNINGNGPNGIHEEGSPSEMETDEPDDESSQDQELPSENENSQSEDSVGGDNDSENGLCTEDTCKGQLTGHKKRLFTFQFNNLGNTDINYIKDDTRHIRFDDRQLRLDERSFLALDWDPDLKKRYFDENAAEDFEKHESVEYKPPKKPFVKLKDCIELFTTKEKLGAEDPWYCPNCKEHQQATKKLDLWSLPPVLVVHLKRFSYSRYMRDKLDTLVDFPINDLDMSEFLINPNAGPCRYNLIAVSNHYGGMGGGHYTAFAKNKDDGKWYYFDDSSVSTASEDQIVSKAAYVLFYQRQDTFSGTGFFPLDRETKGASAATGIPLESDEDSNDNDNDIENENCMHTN
How it was run: as §1

USP16 = USP16 (UniProt Q9Y5T5)
How it was run: as §1

Measured: log2 ratio of Biotin-Ahx-Ub-VS probe labelling

Sequence of USP10 (Q14694 whole entry): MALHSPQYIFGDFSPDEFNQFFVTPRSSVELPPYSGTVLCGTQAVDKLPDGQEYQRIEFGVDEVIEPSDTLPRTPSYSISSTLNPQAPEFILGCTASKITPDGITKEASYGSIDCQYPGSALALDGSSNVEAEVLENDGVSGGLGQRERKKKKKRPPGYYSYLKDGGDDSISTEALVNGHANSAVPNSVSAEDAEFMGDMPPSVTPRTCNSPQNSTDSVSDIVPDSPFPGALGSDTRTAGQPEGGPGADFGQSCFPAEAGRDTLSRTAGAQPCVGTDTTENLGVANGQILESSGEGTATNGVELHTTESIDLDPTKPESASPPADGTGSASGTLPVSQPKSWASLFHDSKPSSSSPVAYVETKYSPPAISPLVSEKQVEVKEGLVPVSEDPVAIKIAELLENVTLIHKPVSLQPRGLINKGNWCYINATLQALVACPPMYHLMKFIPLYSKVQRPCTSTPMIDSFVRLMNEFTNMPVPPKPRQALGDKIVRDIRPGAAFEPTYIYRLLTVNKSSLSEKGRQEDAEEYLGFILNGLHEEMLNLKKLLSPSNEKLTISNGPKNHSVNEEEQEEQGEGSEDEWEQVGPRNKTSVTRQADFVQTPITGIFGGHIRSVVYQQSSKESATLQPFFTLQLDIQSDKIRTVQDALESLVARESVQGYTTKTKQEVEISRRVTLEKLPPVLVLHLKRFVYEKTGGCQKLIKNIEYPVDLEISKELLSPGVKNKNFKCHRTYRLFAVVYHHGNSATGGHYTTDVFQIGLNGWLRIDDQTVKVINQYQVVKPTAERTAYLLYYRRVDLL
Sequence of UCHL1 (P09936 whole entry, looked up): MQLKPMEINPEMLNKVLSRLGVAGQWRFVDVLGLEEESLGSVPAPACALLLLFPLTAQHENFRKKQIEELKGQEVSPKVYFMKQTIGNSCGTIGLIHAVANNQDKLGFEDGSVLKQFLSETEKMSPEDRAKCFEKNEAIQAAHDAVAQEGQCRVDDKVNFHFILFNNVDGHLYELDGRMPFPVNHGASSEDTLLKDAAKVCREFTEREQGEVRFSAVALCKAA
Sequence of USP16 (Q9Y5T5 whole entry, looked up): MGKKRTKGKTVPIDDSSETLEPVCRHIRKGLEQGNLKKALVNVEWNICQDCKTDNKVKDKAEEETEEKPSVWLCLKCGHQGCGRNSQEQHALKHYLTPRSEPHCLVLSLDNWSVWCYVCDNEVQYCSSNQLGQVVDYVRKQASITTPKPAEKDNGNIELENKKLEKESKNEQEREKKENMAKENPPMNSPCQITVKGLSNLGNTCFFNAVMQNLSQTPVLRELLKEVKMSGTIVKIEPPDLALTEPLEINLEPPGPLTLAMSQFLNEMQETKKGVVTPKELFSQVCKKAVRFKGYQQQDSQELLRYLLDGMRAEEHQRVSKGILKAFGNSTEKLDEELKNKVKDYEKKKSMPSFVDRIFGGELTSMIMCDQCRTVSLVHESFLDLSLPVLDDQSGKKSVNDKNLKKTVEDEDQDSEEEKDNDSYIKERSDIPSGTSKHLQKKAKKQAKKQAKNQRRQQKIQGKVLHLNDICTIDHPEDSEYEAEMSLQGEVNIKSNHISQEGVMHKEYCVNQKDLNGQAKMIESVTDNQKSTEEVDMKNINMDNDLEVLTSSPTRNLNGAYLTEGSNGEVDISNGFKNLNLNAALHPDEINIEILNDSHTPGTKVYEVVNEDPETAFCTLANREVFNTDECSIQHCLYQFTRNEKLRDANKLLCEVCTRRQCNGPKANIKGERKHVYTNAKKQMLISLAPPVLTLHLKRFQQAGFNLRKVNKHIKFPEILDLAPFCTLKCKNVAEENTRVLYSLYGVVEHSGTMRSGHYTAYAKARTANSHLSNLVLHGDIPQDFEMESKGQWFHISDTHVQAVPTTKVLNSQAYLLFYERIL

C#Cc1cccc(NC(=O)CCl)c1
inactive: OTUD6B -0.196 | PRPF8 0.296 | PSMD7 -0.0915 | UCHL5 -0.324 | USP10 -0.0542 | USP15 -0.414 | USP16 -0.23
active: OTUD7B -1.43 | UCHL1 -1.61 | UCHL3 -1.39
